According to PubChem BioAssay (NCATS):
Records with an inconclusive call do not appear. Activity calls are given as the source filed them. Unless noted, the call rests on the fitted dose curve; in most records, active means well fitted inhibition curve with a large enough effect; inconclusive means small, poorly fitted or top-dose-only effect; inactive means flat fitted curve, though single readings scatter.

What was measured:
[1] = qHTS profiling for inhibitors of Plasmodium falciparum proliferation (AID 504749); further: nearly all actives have a fitted effect of over 60% in size;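 on activity, negative = inhibition: 0% = DMSO vehicle and full inhibition = artemisinin control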; conditions: P. falciparum in erythrocytes, SYBR Green DNA, 72 h, at 28.7 µM (top of the series)
How it was run: (§1)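 Parasite proliferation within erythrocytes, 72 h exposure. Endpoint: SYBR Green I fluorescence after overnight lysis at room temperature. Controls: 0.29 uM artemisinin, DMSO.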

3D7 = test: as above; conditions: P. falciparum in erythrocytes, SYBR Green DNA, 72 h; series mostly up to 28.7 µM
How it was run: as §1

AA1029 = test: as above; conditions: P. falciparum in erythrocytes, SYBR Green DNA, 72 h; series mostly up to 28.7 µM
How it was run: as §1

AS120 = test: as above; conditions: P. falciparum in erythrocytes, SYBR Green DNA, 72 h; series mostly up to 28.7 µM
How it was run: as §1

ATS189 = test: as above; conditions: P. falciparum in erythrocytes, SYBR Green DNA, 72 h; series mostly up to 28.7 µM
How it was run: as §1

ATS95 = test: as above; conditions: P. falciparum in erythrocytes, SYBR Green DNA, 72 h; series mostly up to 28.7 µM
How it was run: as §1

7G8 = test: as above; conditions: P. falciparum in erythrocytes, SYBR Green DNA, 72 h; series mostly up to 28.7 µM
How it was run: as §1

[2] = qHTS for identification of novel therapeutic agents for treatment of microphthalmiaassociated transcription factor (MiT) renal cell carcinoma (RCC) (AID 1963991; calls by dose curve); conditions: CellTiter-Glo, 48 h; for z-score: stronger effect = lower value
How it was run: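 Curves over 11 concentrations were fitted to CellTiter-Glo luminescence, scaled between empty wells (0%) and DMSO (100%) viability. Cells were UOK109, UOK124 and UOK145 TFE3-fusion RCC lines at 500/well, exposed 48 hours at 37 C.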
Potency means the concentration at half of the fitted maximal effect.

Cc1cc(O)ccc1Cl
inactive: activity, negative = inhibition ([1]; parasite line A) 4.69% | activity, negative = inhibition ([1]; parasite line B) -0.29% | Potency (3D7) | Potency (AA1029) | Potency (AS120) | Potency (ATS189) | Potency (ATS95)

CC[N+]1(CCOC(=O)C(O)(c2ccccc2)c2ccccc2)CCCCC1
inactive: activity, negative = inhibition ([1]; parasite line A) -23.7% | activity, negative = inhibition ([1]; parasite line B) -20.1% | Potency (3D7) | Potency (AS120) | Potency (ATS189) | Potency (ATS95)

CN1C2CCC1CC(OC(=O)c1cc(Cl)cc(Cl)c1)C2 (stereo unspecified)
inactive: activity, negative = inhibition ([1]; parasite line A) -1.17% | activity, negative = inhibition ([1]; parasite line B) 5.18% | Potency (3D7) | Potency (AA1029) | Potency (AS120) | Potency (ATS189) | Potency (ATS95)
active: Potency (7G8) 6.31 µM

c1ccc(C2(c3ccccc3)CC2C2=NCCN2)cc1 (stereo unspecified)
inactive: activity, negative = inhibition ([1]; parasite line A) -23% | activity, negative = inhibition ([1]; parasite line B) -12.8% | Potency (3D7) | Potency (AA1029) | Potency (AS120) | Potency (ATS189) | Potency (ATS95)

C[C@@]12OC(=O)[C@]1([C@@H](O)[C@@H]1C=CCCC1)NC(=O)[C@H]2CCCl
active: Potency ([2]; TFE3-RCC UOK109 viability) 0.0662 µM
-3.3: z-score ([2]; TFE3-RCC viability, measured here: UOK124 Z-AUC)
-1.51: z-score ([2]; TFE3-RCC UOK109 viability, measured here: UOK109 Z-AUC)
-2.86: z-score ([2]; TFE3-RCC viability, measured here: UOK145 Z-AUC)

O=C(O)C(Cl)Cl
inactive: activity, negative = inhibition ([1]; parasite line A) 7.93% | activity, negative = inhibition ([1]; parasite line B) -3.72% | Potency (3D7) | Potency (7G8) | Potency (AA1029) | Potency (AS120) | Potency (ATS189) | Potency (ATS95)

CCCCc1ccc(C(=O)O)nc1
inactive: activity, negative = inhibition ([1]; parasite line A) 0.211% | activity, negative = inhibition ([1]; parasite line B) 1.46% | Potency (3D7) | Potency (7G8) | Potency (AA1029) | Potency (AS120) | Potency (ATS189) | Potency (ATS95)

Cc1ccc(Cl)c(O)c1
inactive: activity, negative = inhibition ([1]; parasite line A) 9.64% | activity, negative = inhibition ([1]; parasite line B) 15% | Potency (3D7) | Potency (7G8) | Potency (AA1029) | Potency (AS120) | Potency (ATS189) | Potency (ATS95)
